Reference: ChEMBL document CHEMBL3433997, “St. Jude Leishmania screening dataset” (2016)

What was measured:
Assay type in all cases: functional
[1] = target: Solute carrier family 2, facilitated glucose transporter member 1 (Homo sapiens) (UniProt P11166); assay: ST_JUDE_LEISH: Cytotoxicity at 2uM final concentration against transgenic Leishmania Mexicana promastigotes LmGLUT1 that are glucose transport deficient and complemented with the human glucose transporter GLUT1. Activity is measured by DNA content using SYBR green in vitro
[2] = target: Hexose transporter 1 (Plasmodium falciparum) (UniProt O97467); assay: ST_JUDE_LEISH: Cytotoxicity at 2uM final concentration against transgenic Leishmania Mexicana promastigotes LmPfHT that are glucose transport deficient and complemented with the Plasmodium falciparum hexose transporter. Activity is measured by DNA content using SYBR green in vitro
[3] = target: Glucose transporter (Leishmania mexicana) (UniProt O61059); assay: ST_JUDE_LEISH: Cytotoxicity at 2uM final concentration against transgenic Leishmania Mexicana promastigotes LmGT2 that are glucose transport deficient and complemented with the L. Mexicana glucose transporter 2. Activity is measured by DNA content using SYBR green in vitro

Sequence of Solute carrier family 2, facilitated glucose transporter member 1 (Homo sapiens) (P11166 whole entry): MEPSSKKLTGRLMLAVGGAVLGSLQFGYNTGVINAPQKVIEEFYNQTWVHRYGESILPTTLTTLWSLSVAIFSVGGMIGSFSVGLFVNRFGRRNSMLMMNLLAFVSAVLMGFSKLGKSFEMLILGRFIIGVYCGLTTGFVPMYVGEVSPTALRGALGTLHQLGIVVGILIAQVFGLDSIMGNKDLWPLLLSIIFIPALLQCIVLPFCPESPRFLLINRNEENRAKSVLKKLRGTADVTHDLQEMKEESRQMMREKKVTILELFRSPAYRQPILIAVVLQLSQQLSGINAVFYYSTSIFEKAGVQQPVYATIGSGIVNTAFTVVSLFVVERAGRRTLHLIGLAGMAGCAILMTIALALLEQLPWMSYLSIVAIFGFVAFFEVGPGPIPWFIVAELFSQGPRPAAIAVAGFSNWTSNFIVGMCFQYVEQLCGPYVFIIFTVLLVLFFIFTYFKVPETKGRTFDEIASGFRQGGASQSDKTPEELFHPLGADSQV

Row | Compound | inhibition [1] [%] | inhibition [2] [%] | inhibition [3] [%]
1 | O=C1NC(=S)N/C1=C/C=C/c1ccc([N+](=O)[O-])o1 | 27.9 | 30.9 | 5.12
2 | COc1ccc(/C=C/C(=O)NCCCCCN2CCC(c3c[nH]c4ccccc34)CC2)cc1O | 12.1 | 9.97 | 7.57
3 | O=C(/C=C/c1ccc(Cl)c(Cl)c1)NCCCCCN1CCC(NC(=O)c2ccc([N+](=O)[O-])cc2)CC1 | 12.2 | 9.99 | 9.31
4 | COc1cccc(-c2ccc3ccnc(N)c3c2)c1 | 4.14 | 4.24 | 2.03
5 | CC(=O)Nc1cccc(C(=O)Nc2cccc(-c3ccc(-c4nc5cc(F)ccc5[nH]4)cc3)c2)c1 | 2.1 | 2.11 | 1.46
6 | COCCNCc1cccc(-c2ccc3nccc(Nc4cc(O)ccc4C)c3c2)c1 | 3.68 | 4.21 | 4.38
7 | OCCCCCCNc1ccnc2[nH]c3ccc(I)cc3c12 | 8.64 | 6.33 | 3.14
8 | CCC(C)CN1CCCN(c2ccc(NC(=O)c3cccs3)cc2)CC1 (stereo unspecified) | 1.62 | -0.95 | 5.89
9 | CC1(C)CC(NC(=O)NC2CCN(Cc3ccccc3)CC2)CC(C)(CNC(=O)NC2CCN(Cc3ccccc3)CC2)C1 (stereo unspecified) | 5.31 | 5.93 | 1.3
10 | Fc1ccc2[nH]c(-c3cccc(-c4ccc(CN5CCN(CCN6CCOCC6)CC5)cc4)c3)nc2c1 | 1.26 | 1.68 | 1.79
11 | O=C(Nc1cccc(CN2CCCN(Cc3ccc(O)cc3)CC2)c1)c1ccc2ccccc2n1 | 2.74 | 2.83 | -3.88
12 | COc1cccc(C(=O)N2CCN(Cc3cccc(NC(=O)c4cccs4)c3)CC2)c1 | 2.14 | 2.18 | 5.14
13 | CN1CCC(NCc2ccc(-c3ccc(S(=O)(=O)NCc4ccccc4)cc3)cc2)CC1 | 0.4 | -1.45 | -3.56
14 | C=CCN1C(=O)CN(S(=O)(=O)c2ccc(-n3nc(C)cc3C)cc2)C1=S | 3.32 | 3.89 | 2.49
15 | CCOc1ccccc1CNc1nccc(NCCc2cn(C)c3ccccc23)n1 | 7.77 | 3.5 | 2.49
16 | CCCC(C)n1ccc2c3c(N)nc(N)nc3ccc21 (stereo unspecified) | 47.3 | 56.9 | 29.7
17 | O=C(NC1CCN(CC2(c3ccc(Cl)cc3)CCCCC2)CC1)c1cc[nH]n1 | 3.86 | 2.9 | 3.61
18 | CC(C)c1ccc(Cn2cc(-c3ccncc3)c3cc(OCc4ccccc4)ccc32)cc1 | 0.76 | 0.58 | 2.49
19 | CC(C)(C)c1ccc2oc(=O)n(C3CCN(C(=O)c4ccc([N+](=O)[O-])o4)CC3)c2c1 | 5.8 | 10.9 | 0.29

Row | Compound | inhibition [1] [%] | inhibition [2] [%] | inhibition [3] [%]
20 | CCOc1ccc2[nH]c(C)cc(=NN=Cc3cccc(C)n3)c2c1 | 3.19 | 7.58 | 2.54
21 | Cc1cc(C2CCN(CCCCNC(=O)c3ccc(-c4ccc(C#N)cc4)cc3)CC2)c(C)cc1O | 4.77 | 3.77 | 4.8
22 | COc1cc(NC(=O)c2sc(-c3ccc(Cl)cc3)cc2NC(=O)c2ccncc2)ccc1OCCN1CCCC1 | 7.57 | 3.54 | 0.97
23 | Cc1cccc2nc(-c3cccc(-c4ccc(NC(=O)c5ccncc5)cc4)c3)[nH]c12 | 2.81 | 2.24 | 2
24 | COc1ccc(C2CC(=O)C3=C(C2)NC(C)=C(C(=O)OC2CCCC2)C3c2cccc(O)c2)cc1OC (stereo unspecified) | 4.21 | 1.05 | 0.17
25 | COc1ccccc1-c1cc(C(=O)N2CCN(S(=O)(=O)c3ccc(C)cc3)CC2)[nH]n1 | 6.02 | 3.73 | -0.58
26 | O=C(Nc1ccc(F)c(Cl)c1)c1cc([N+](=O)[O-])cc2cn[nH]c12 | -0.64 | -0.66 | -2.22
27 | CC(C)NCc1ccc(-c2cccc(NC(=O)c3ccc(F)cc3)c2)cc1 | 6.57 | 9.15 | 6.89
28 | COCCNCc1ncsc1-c1ccc2c(Nc3cc(O)c(Cl)cc3F)ccnc2c1 | 3.19 | 3.29 | 1.41
29 | O=C(/C=C/c1ccc(C(F)(F)F)cc1)NCCCCCN1CCCN(C(=O)Nc2ccc(Cl)c(C(F)(F)F)c2)CC1 | -0.16 | 0.4 | 0.66
30 | O=C(CN1CCN(C(=O)c2ccco2)CC1)Nc1ccc(Br)cc1Cl | -3.24 | -1.31 | -0.59
31 | Cc1cc(-c2ccc(Cl)cc2)c2c(N)c(C(=O)Nc3ccc(F)cc3)sc2n1 | 0.19 | -2.52 | 0.35
32 | Cc1onc(-c2ccccc2)c1C(=O)Nc1nc(-c2ccccn2)nc2ccsc12 | 2.38 | 1.96 | 0.03
33 | COCc1nc(N)nc(N)c1-c1ccc(Cl)c(Cl)c1 | -0.03 | 0.2 | 0.08
34 | Cc1ccc(C)c(CC(=O)N2CCC(n3c(C)nc4ccc(F)cc43)CC2)c1 | 4.03 | 3.03 | 2.07
35 | COc1ccccc1-c1cccc2c(NC(=O)Nc3ccc4nccc(N5CCN(C)CC5)c4c3)ccnc12 | 1.85 | 2.74 | 2.18
36 | COc1ccc(-c2ccc(NC(=O)c3cccc(Cl)c3)c(F)c2)cc1CNC(C)C | 9.29 | 7.16 | 4.55
37 | O=C(Nc1ccc2c(c1)CCCN2S(=O)(=O)c1cccs1)c1cc([N+](=O)[O-])ccc1Cl | 5 | 8.25 | 3.5
